{
  "source": "PubChem BioAssay AID743312",
  "about": "(Broad Institute, 2014)",
  "test": "A549 cell cytotoxicity, dose response, cytotoxicity control, plate reader, dry powder, set 6 (AID 743312)",
  "note": "Potency and affinity values are given separately. Calls of active or inactive are those of the source. Where a call stands in place of a potency, no number is given. The rule behind the calls is not given here.",
  "data": [
    {"smiles": "S=c1[nH]c2cc(Cl)ccc2n1CCOc1ccccc1", "values": [
      {"measurement": "outcome", "value": "inactive"}
    ]},
    {"smiles": "Cc1ccc(C(C)C)c(OCCn2c(N)nc3ccccc32)c1", "values": [
      {"measurement": "outcome", "value": "inactive"}
    ]},
    {"smiles": "Cc1cc2ncn(CCOc3ccccc3)c2cc1C", "values": [
      {"measurement": "outcome", "value": "inactive"}
    ]},
    {"smiles": "COc1ccc(OCCn2cnc3ccccc32)cc1", "values": [
      {"measurement": "outcome", "value": "inactive"}
    ]},
    {"smiles": "FC(F)(F)c1cccc(OCCn2cnc3ccccc32)c1", "values": [
      {"measurement": "outcome", "value": "inactive"}
    ]},
    {"smiles": "O=S(=O)(c1ccc(OCCn2cnc3ccccc32)cc1)N1CCOCC1", "values": [
      {"measurement": "outcome", "value": "inactive"}
    ]},
    {"smiles": "CCc1nc2ccccc2n1CCOc1ccccc1", "values": [
      {"measurement": "outcome", "value": "inactive"}
    ]},
    {"smiles": "Clc1ccc(OCCn2cnc3ccccc32)cc1", "values": [
      {"measurement": "outcome", "value": "inactive"}
    ]},
    {"smiles": "Fc1ccc(OCCn2c(=S)[nH]c3ccccc32)cc1", "values": [
      {"measurement": "outcome", "value": "inactive"}
    ]},
    {"smiles": "Cc1cccc(OCCn2cnc3ccccc32)c1", "values": [
      {"measurement": "outcome", "value": "inactive"}
    ]},
    {"smiles": "Fc1cccc2c1[nH]c(=S)n2CCOc1ccccc1", "values": [
      {"measurement": "outcome", "value": "inactive"}
    ]},
    {"smiles": "CS(=O)(=O)c1ccc(OCCn2cnc3ccccc32)cc1", "values": [
      {"measurement": "outcome", "value": "inactive"}
    ]},
    {"smiles": "Clc1ccccc1OCCn1cnc2ccccc21", "values": [
      {"measurement": "outcome", "value": "inactive"}
    ]},
    {"smiles": "OCc1nc2ccccc2n1CCOc1ccccc1", "values": [
      {"measurement": "outcome", "value": "inactive"}
    ]},
    {"smiles": "CSc1nc2ccccc2n1CCOc1cc(C)ccc1C(C)C", "values": [
      {"measurement": "outcome", "value": "inactive"}
    ]},
    {"smiles": "CCCc1nc2ccccc2n1CCOc1ccccc1", "values": [
      {"measurement": "outcome", "value": "inactive"}
    ]},
    {"smiles": "Cc1ccc(C(C)C)c(OCCn2c(NC#N)nc3ccccc32)c1", "values": [
      {"measurement": "outcome", "value": "inactive"}
    ]},
    {"smiles": "Cc1cccc(OCCn2c(=S)[nH]c3cc(F)ccc32)c1", "values": [
      {"measurement": "outcome", "value": "inactive"}
    ]},
    {"smiles": "CC(C)(C)c1ccc(OCCn2cnc3ccccc32)c(Cl)c1", "values": [
      {"measurement": "outcome", "value": "inactive"}
    ]},
    {"smiles": "COc1cc(C)ccc1OCCn1cnc2ccccc21", "values": [
      {"measurement": "outcome", "value": "inactive"}
    ]},
    {"smiles": "Cc1cccc(OCCn2c(=S)[nH]c3ccccc32)c1", "values": [
      {"measurement": "outcome", "value": "inactive"}
    ]}
  ]
}
